# Measurements: PubChem BioAssay (NCATS)
# Inconclusive results are not listed. Calls of active or inactive are those of the source. Calls follow the shape of the dose curve; as a rule, active = well fitted curve in the direction sought with a large enough effect; inconclusive = small, poorly fitted or top-dose-only effect, or another doubt; inactive = no such curve, though single readings can be large; an effect the other way counts as inactive or inconclusive.
# Assays:
# [1] = qHTS of pediatric cancer cell lines to identify multiple opportunities for drug repurposing: Confirmatory screen for SJ-GBM2 cells (AID 1347116); settings: SJ-GBM2 glioblastoma cells, viability; also: nearly all actives have a fitted effect of over 60% in size
# In short: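 Viability measured as metabolically active cells via CellTiter-Glo luminescence following 48 hours of compound exposure, 11-point dilutions in confirmatory testing. 500-1,000 cells/well plated 5 hours before dosing; controls were DMSO and 2.3 µM bortezomib.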
# [2] = qHTS of pediatric cancer cell lines to identify multiple opportunities for drug repurposing: Confirmatory screen for BT-37 cells (AID 1347117); settings: BT-37 pediatric cancer cells, viability; also: nearly all actives have a fitted effect of over 55% in size
# In short: (§1)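 Cells (500-1,000/well) in growth media were settled 5 h at 37 degrees C, then given compounds for 48 h. Viability was read as CellTiter-Glo luminescence. Primary runs used MIPE at 11 points (0.78 nM-46 µM) and NPC at 8 points (0.59 nM-46 µM); follow-ups used 11 points.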
# [3] = qHTS of pediatric cancer cell lines to identify multiple opportunities for drug repurposing: Confirmatory screen for TC32 cells (AID 1347118); settings: TC32 Ewing sarcoma cells viability qHTS;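 also: cells exposed to compound for 48 h before the read; nearly all actives have a fitted effect of over 65% in size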
# In short: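 qHTS, TC32, 48 h drug treatment, CellTiter-Glo luminescence as a proxy for metabolically active cells; primary top concentration 46 µM (MIPE 11-pt, NPC 8-pt); confirmatory 11-pt.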
# [4] = qHTS of pediatric cancer cell lines to identify multiple opportunities for drug repurposing: Confirmatory screen for MG 63 (6-TG R) cells (AID 1347119); settings: MG-63 (6-TG resistant) osteosarcoma viability; also: nearly all actives have a fitted effect of over 55% in size
# In short: as §1
# [5] = qHTS of pediatric cancer cell lines to identify multiple opportunities for drug repurposing: Confirmatory screen for control Hh wild type fibroblast cells (AID 1347121); settings: viability qHTS; also: nearly all actives have a fitted effect of over 70% in size
# In short: as §1
# [6] = qHTS of pediatric cancer cell lines to identify multiple opportunities for drug repurposing: Confirmatory screen for U-2 OS cells (AID 1347122); settings: U-2 OS osteosarcoma cell viability; also: nearly all actives have a fitted effect of over 65% in size
# In short: as §1
# [7] = qHTS of pediatric cancer cell lines to identify multiple opportunities for drug repurposing: Confirmatory screen for Rh41 cells (AID 1347123); settings: Rh41 rhabdomyosarcoma cells, viability/cytotoxicity qHTS;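 also: 48 h compound exposure; nearly all actives have a fitted effect of over 60% in size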
# In short: as §1
# [8] = qHTS of pediatric cancer cell lines to identify multiple opportunities for drug repurposing: Confirmatory screen for RD cells (AID 1347124); settings: RD rhabdomyosarcoma cell viability;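 also: cells exposed to compound for 48 h before viability readout; nearly all actives have a fitted effect of over 65% in size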
# In short: as §1
# [9] = qHTS of pediatric cancer cell lines to identify multiple opportunities for drug repurposing: Confirmatory screen for Rh18 cells (AID 1347125); settings: Rh18 rhabdomyosarcoma cells, viability; also: nearly all actives have a fitted effect of over 55% in size
# In short: as §1
# [10] = qHTS of pediatric cancer cell lines to identify multiple opportunities for drug repurposing: Confirmatory screen for Rh30 cells (AID 1347126); settings: Rh30 rhabdomyosarcoma cell viability; also: nearly all actives have a fitted effect of over 55% in size
# In short: as §1
# [11] = qHTS of pediatric cancer cell lines to identify multiple opportunities for drug repurposing: Confirmatory screen for Saos-2 cells (AID 1347127); settings: Saos-2 osteosarcoma cell viability; also: nearly all actives have a fitted effect of over 60% in size
# In short: as §1
# [12] = qHTS of pediatric cancer cell lines to identify multiple opportunities for drug repurposing: Confirmatory screen for OHS-50 cells (AID 1347128); settings: OHS-50 osteosarcoma cells viability
# In short: as §1
# [13] = qHTS of pediatric cancer cell lines to identify multiple opportunities for drug repurposing: Confirmatory screen for SK-N-SH cells (AID 1347129); settings: SK-N-SH neuroblastoma cell viability;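 also: cells exposed to compound for 48 h before viability read; nearly all actives have a fitted effect of over 60% in size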
# In short: as §1
# [14] = test system: Zika virus NS2B-NS3 protease; assay: Primary screen GU AMC qHTS for Zika virus inhibitors (AID 1347154); settings: Zika NS2B-NS3 unlinked protease, AMC fluorogenic substrate; series mostly up to 54.1 µM; also: nearly all actives have a fitted effect of over 70% in size
# In short: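 Unlinked Zika NS2B hydrophilic domain/NS3 protease domain noncovalent complex (25 nM final) in 10 mM Tris-HCl pH 8.0, 0.01% Tween 20, with AMC peptide substrate. Fluorescence (ex 340, em 450 nm) change over 15 min, room temperature; percent inhibition fitted to 4-parameter Hill equation.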
# Furin (Homo sapiens) = Furin (Homo sapiens) (UniProt P09958); assay: Furin counterscreen qHTS for Zika virus inhibitors (AID 1347149); settings: furin enzymatic counterscreen, fluorogenic substrate; series mostly up to 57.5 µM; also: nearly all actives have a fitted effect of over 70% in size
# Sequence of Furin (Homo sapiens) (P09958 whole entry, looked up): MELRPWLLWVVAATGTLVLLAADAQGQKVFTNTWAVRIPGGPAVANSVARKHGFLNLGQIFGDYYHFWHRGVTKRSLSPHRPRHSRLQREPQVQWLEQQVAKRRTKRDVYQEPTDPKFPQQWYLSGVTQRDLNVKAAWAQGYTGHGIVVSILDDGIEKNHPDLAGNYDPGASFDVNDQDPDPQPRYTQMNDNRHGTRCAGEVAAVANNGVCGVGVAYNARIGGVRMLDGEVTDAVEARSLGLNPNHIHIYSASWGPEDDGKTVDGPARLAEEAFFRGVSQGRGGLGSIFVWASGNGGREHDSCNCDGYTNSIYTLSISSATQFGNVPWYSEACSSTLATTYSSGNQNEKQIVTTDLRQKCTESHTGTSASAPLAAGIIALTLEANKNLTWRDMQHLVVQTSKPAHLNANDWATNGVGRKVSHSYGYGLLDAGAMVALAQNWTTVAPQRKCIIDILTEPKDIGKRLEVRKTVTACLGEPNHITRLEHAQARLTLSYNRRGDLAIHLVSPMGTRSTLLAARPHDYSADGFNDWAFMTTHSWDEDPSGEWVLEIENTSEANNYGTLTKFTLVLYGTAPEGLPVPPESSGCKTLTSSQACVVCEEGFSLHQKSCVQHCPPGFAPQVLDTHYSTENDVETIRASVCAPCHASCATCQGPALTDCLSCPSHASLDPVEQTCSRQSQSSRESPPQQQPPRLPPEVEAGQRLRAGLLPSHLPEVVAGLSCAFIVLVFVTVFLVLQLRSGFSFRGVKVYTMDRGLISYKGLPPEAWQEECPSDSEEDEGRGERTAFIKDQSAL
# In short: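 Counterscreen measures cleavage of 2 microM BOC-RVRR-AMC, below its ~15 microM Km, by 5 nM full-length human furin at pH 7.0 after a 15-min compound preincubation. Inhibition derives from the 15-min fluorescence increase at 37C.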
# [15] = test system: Zika virus NS2B-NS3 protease (linked construct); assay: Confirmatory screen NINDS AMC qHTS for Zika virus inhibitors (AID 1347152); settings: Purified linked NS2B-NS3, AMC substrate fluorescence; series mostly up to 56.6 µM; also: nearly all actives have a fitted effect of over 70% in size
# In short: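 Enzyme (1 nM, linked construct) was preincubated with compound for 15 minutes at room temperature in 10 mM Tris-HCl pH 8.0 with 0.01% Tween 20. Bz-Nle-Lys-Arg-Arg-AMC was then added to 10 microM, and AMC fluorescence was recorded immediately and after 15 minutes.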
# [16] = test system: Zika virus NS2B-NS3 protease (unlinked complex); assay: Confirmatory screen GU AMC qHTS for Zika virus inhibitors (AID 1347153); settings: Recombinant NS2B-NS3 protease, AMC substrate fluorescence; series mostly up to 57.1 µM
# In short: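 Fluorescence change (ex 340/em 450 nm) over 15 min, ~20% substrate conversion, normalized to no-inhibitor and no-enzyme controls, then Hill-fitted. Unlinked protease at 25 nM; AMC peptide 10 µM.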
# [17] = molecular target: N-terminal Xaa-Pro-Lys N-methyltransferase 1 (Homo sapiens) (UniProt Q9BV86); assay: qHTS Assay for Inhibitors of N-terminal methyltransferase 1 (NTMT1): LOPAC validation of the NTMT1 SAHH-coupled ThioGlo3 Assay (AID 1347143); settings: recombinant NTMT1, SAHH-coupled ThioGlo3 fluorescence; series mostly up to 114 µM
# Sequence of N-terminal Xaa-Pro-Lys N-methyltransferase 1 (Homo sapiens) (Q9BV86 whole entry, looked up): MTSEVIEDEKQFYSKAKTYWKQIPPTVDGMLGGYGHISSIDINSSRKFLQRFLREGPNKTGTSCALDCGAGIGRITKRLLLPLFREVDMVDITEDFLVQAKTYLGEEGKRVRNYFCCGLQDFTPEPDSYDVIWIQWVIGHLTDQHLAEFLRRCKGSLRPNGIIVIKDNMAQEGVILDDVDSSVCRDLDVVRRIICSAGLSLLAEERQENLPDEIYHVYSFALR
# In short: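 In this qHTS pilot against the LOPAC set, 125nM NTMT1 met compounds tested at multiple concentrations, and fluorescence was normalized to background.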
# [18] = test system: Zika virus NS2B-NS3 protease (unlinked); assay: Optimization of GU AMC qHTS for Zika virus inhibitors: Unlinked NS2B-NS3 protease assay (AID 1347151); settings: recombinant ZIKV NS2B-NS3 protease, fluorogenic AMC substrate; series mostly up to 52.5 µM; also: nearly all actives have a fitted effect of over 80% in size
# In short: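 Unlinked protease (25 nM final); buffer 10 mM Tris-HCl pH 8.0 + 0.01% Tween 20; AMC substrate; 15 min RT, dark; Δfluorescence normalized to no-inhibitor/no-enzyme controls; 4-parameter Hill fit.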
# Potency is read from the fitted curve at half-maximal effect.
smiles,measurement,setting,value
C[CH2][Hg][S]c1ccccc1C(=O)O,Potency,[1],7.37 µM (active)
same,Potency,[2],8.27 µM (active)
same,Potency,[3],2.93 µM (active)
same,Potency,[4],5.22 µM (active)
same,Potency,[5],16.5 µM (active)
same,Potency,[6],8.27 µM (active)
same,Potency,[7],1.17 µM (active)
same,Potency,[8],7.37 µM (active)
same,Potency,[9],16.5 µM (active)
same,Potency,[10],4.14 µM (active)
same,Potency,[11],2.93 µM (active)
same,Potency,[12],9.27 µM (active)
same,Potency,[13],5.26 µM (active)
same,Potency,[14],inactive
O=c1ccc2[nH]cc(C3=CCNCC3)c2[nH]1,Potency,Furin (Homo sapiens),24.1 µM (active)
same,Potency,[15],24.1 µM (active)
same,Potency,[16],24.1 µM (active)
same,Potency,[14],26.7 µM (active)
CN1CCc2cccc(Cl)c2CC1,Potency,[17],inactive
same,Potency,[18],inactive
CC(N)c1cccc(Cl)c1Cl (configuration not stated),Potency,[17],inactive
same,Potency,[18],inactive
CC(=O)NBr,Potency,[17],inactive
same,Potency,[18],inactive
CCCN1CCc2cccc3c2[C@H]1Cc1ccc(O)c(O)c1-3,Potency,[17],15.8 µM (active)
same,Potency,[18],29.9 µM (active)
NC(Cc1cc(O)c(O)cc1O)C(=O)O (configuration not stated),Potency,[17],44.7 µM (active)
same,Potency,[18],7.52 µM (active)
COc1ccc(OC)c(C(O)C(C)N)c1 (configuration not stated),Potency,[17],inactive
same,Potency,[18],inactive
CC1(C(=O)O)C2CCC(O2)C1(C)C(=O)O (configuration not stated),Potency,[17],inactive
same,Potency,[18],inactive
CN(N=O)c1cc(O)ccc1O,Potency,[17],3.55 µM (active)
same,Potency,[18],inactive
NCC(O)c1cc(O)c(O)cc1F (configuration not stated),Potency,[17],56.2 µM (active)
same,Potency,[18],inactive
C#CCN[C@H](C)Cc1ccccc1,Potency,[17],inactive
same,Potency,[18],inactive
O=C(NC1CN2CCC1CC2)c1cc2ccoc2cn1 (configuration not stated),Potency,[17],inactive
same,Potency,[18],inactive
CN1CCc2cc(O)cc3c2[C@H]1Cc1ccc(O)c(O)c1-3,Potency,[17],35.5 µM (active)
same,Potency,[18],23.8 µM (active)
